106 compounds from PubChem BioAssay AID662 (National Center for Advancing Translational Sciences (NCATS), 2007) can be followed below.

Screen size: about 71,000 compounds; about 1,800 (2.5%) were called active. Not shown: some 26% with an inconclusive outcome. The entries come from a sample that favours actives as a whole. A call without a number means that no potency is given here. A number with no mark means an inactive call. Calls follow the shape of the dose curve; as a rule, active = well fitted activation curve with a large enough effect in the signal ratio, with a control signal flat (not every such curve was filed as active); inconclusive = small, poorly fitted or top-dose-only effect, or effect the other way, or a change in a side signal; inactive = flat fitted curve, though single readings scatter; the % refers to the signal ratio.
Potency is read from the fitted curve at half-maximal effect.

The test is described as follows: Cell signaling CRE-BLA (Fsk stim). The conditions noted are these: CHO CRE-bla reporter (cAMP response element driving beta-lactamase), forskolin EC10, beta-lactamase ratio; series mostly up to 38.2 µM. The method, boiled down:
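Reporter-gene assay: CHO cells with beta-lactamase behind cAMP responsive elements, co-treated with compound and EC10 NKH 477 for 3 hours at 37 degrees Celsius. Activity came from the 460/530 nm CCF4 emission ratio.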
For the compound `COc1ccccc1NC(=O)CSc1nc2sc(C)c(C)c2c(=O)n1Cc1ccco1`, the Potency is 3.98 µM (active). On the same count and under the same terms, next, `CC(=O)Nc1cccc(Oc2cc(C#N)c(C#N)cc2N2CCOCC2)c1`: 5.01 µM (active); `c1ccc2c(Nc3ccncc3)nc(-c3ccc4c(c3)OCO4)nc2c1`: 12.6 µM (active). On the same count and under the same terms, next, `Cc1cc(C)c2c(n1)nn1c(-n3ccnc3)cc(C)nc21`: 6.31 µM (active). Same read-out and setting: the entry for `COC(=O)C(C)Sc1nc2c(c(=O)n(C)c(=O)n2C)n1Cc1cccc(C)c1` (stereo unspecified) is “inactive”. As for `O=C(NC1CCN(Cc2ccccc2)CC1)c1ccccc1F`, the Potency entry is “inactive”.

`O=C(O)c1nccnc1C(=O)Nc1ccc(Br)cn1`: the Potency result was “inactive”. Same read-out and setting: next, `C[C@@H]1O[C@@H](O[C@@H]2[C@@H](O)[C@H](OCCc3ccc(O)c(O)c3)O[C@H](CO[C@@H]3O[C@H](CO)[C@@H](O)[C@H](O)[C@H]3O)[C@H]2OC(=O)/C=C/c2ccc(O)c(O)c2)[C@H](O)[C@H](O)[C@H]1O`: “inactive”; `COc1ccc(C2C(C#N)=C(N)Oc3n[nH]c(C)c32)cc1CN1CCN(c2ccc(F)cc2)CC1` (stereo unspecified): “inactive”. As for `CCOc1cccc(=O)c2c(C)n(CC3CCCO3)c(C)c12` (stereo unspecified), the Potency result was “inactive”.

Regarding `COc1cc(-c2nn3c(-c4cccc(C)c4)nnc3s2)cc(OC)c1OC`, the Potency was 1.58 µM (active). Same read-out and setting: the entry for `CCc1nnc(NC(=O)c2cccs2)s1` is “inactive”. As for `CC(=O)N1CCN(c2cccc(C)c2C)CC1`, the activity change, negative = inhibition is 1.32% [at 7.6 µM]. Regarding `CCOC(=O)Nc1ccccc1N1C(=O)c2ccccc2C1=O`, the Potency entry was “inactive”. As for `CCOc1ccccc1/C=c1\sc2nc(-c3ccco3)nn2c1=O`, the Potency entry was “inactive”. On the same count and under the same terms, next, `c1cncc(CNc2ccnc(-c3ccc4c(c3)OCO4)n2)c1`: “inactive”; `Cn1c(NC(=O)c2ccc3c(c2)OCO3)cc(=O)n(C)c1=O`: “inactive”. Same read-out and setting: next, `CCOC(=O)N1CCN(C(=O)C2CCN(c3ncnc4c3sc3cccc(F)c34)CC2)CC1`: “inactive”; `CCN(CC)CCCCn1c(-c2ccccc2)nc2c(N3CCOCC3)nc(C)nc21`: “inactive”; `CCOC(=O)CSc1nnc(-c2cccc(Br)c2)o1`: “inactive”. On the same count and under the same terms, next, `CSc1ncccc1C(=O)OCC(=O)N1CCOCC1`: “inactive”; `Cn1c(CNC(=O)C(C)(C)C)nc2ccccc21`: “inactive”. As to `CCOc1ccc(Cn2c(SCCCCC#N)nc3c2c(=O)n(C)c(=O)n3C)cc1OCC`, the Potency is 10 µM (active).

On to `COc1ccccc1CNc1ncncc1-c1cccc(NS(C)(=O)=O)c1`, for which the Potency result was “inactive”.

In the case of `OC(CCl)CCl`, the Potency entry was “inactive”. On the same count and under the same terms, next, `Oc1ccc2nc(Cc3ccccc3)[nH]c2c1`: “inactive”. With `O=c1c(CCc2ccccc2)nc2cnc(N3CCNCC3)nc2n1Cc1cccs1`, the Potency is 12.6 µM (active). On the same count and under the same terms, the entry for `Cc1ccnc(SCCn2c(N(C)Cc3ccccc3)nc3c2c(=O)n(C)c(=O)n3C)n1` is “inactive”; for `Cc1c(C)c2c(c(C)c1O)CC[C@@](C)(CN1CCN(c3cc(N4CCCC4)nc(N4CCCC4)n3)CC1)O2` it is “inactive”; for `Cc1ccc2nc(-c3ccccc3)cc(C(=O)O)c2c1` it is “inactive”.

For the compound `CCC[C@@H]1C[C@@]1(CCC)C(NC(=O)c1ccc(-c2ccccc2)cc1)c1cccc(Cl)c1` (stereo partly specified), the Potency result is “inactive”. Still for that read-out and setting: next, `CCOC(=O)NC(C(F)(F)F)(C(F)(F)F)P(=O)(c1ccccc1)c1ccccc1`: “inactive”; `CCOC(=O)C(CCOc1cccc(CC)c1)C(=O)OCC`: “inactive”.

In the case of `O=C(Nc1cccc(Cl)c1)OCc1ccccn1`, the Potency result is “inactive”.

With `COC(=O)C1(C)C=CC2(CCCCC2)N1C(C)=O` (stereo unspecified), the Potency entry was “inactive”. Still for that read-out and setting: the entry for `COC(=O)[C@@]1(Cc2ccccc2)[C@H]2c3cc(C(=O)N(C)C)n(CCSCCO)c3C[C@H]2CN1C(=O)c1ccccc1` is “inactive”; for `O=C(Nc1cccnc1)c1ccc2c(c1)OCO2` it is “inactive”; for `CCOc1ccc2cc(C#N)c(SCC(=O)OC)nc2c1` it is “inactive”. The same measure, in the same setting: next, `COc1cccc(-n2c(Cc3cc(=O)[nH]c(=O)[nH]3)nnc2SCC(=O)Nc2ccccc2)c1`: “inactive”. The same measure, in the same setting: the entry for `Fc1ccc(Br)cc1/C=N/n1cnnc1` is “inactive”; for `CCn1c(COc2ccc(OC)cc2)nnc1SCC(=O)Nc1cc(OC)ccc1OC` it is “inactive”.

Consider `Cc1nn(-c2ccccc2)c2sc(C(=O)N(Cc3ccco3)C(C)C(=O)NC(C)(C)C)cc12` (stereo unspecified), for which the Potency is 1.58 µM (active). As to `CCC1(C)N(O)C(C)(C)C(c2ccc(OC)cc2)=[N+]1[O-]` (stereo unspecified), the Potency entry is “inactive”. Regarding `CCCCN(C)C(=O)c1ccc2c(c1)N(CC)C(=O)c1ccccc1S2(=O)=O`, the Potency result was “inactive”. Regarding `c1ccc(CNc2ncncc2-c2cccnc2)cc1`, the Potency entry was “inactive”. Regarding `c1csc(-c2cn3c(n2)SCC3)c1`, the Potency entry was “inactive”.

In the case of `COC(=O)c1ccc(Oc2nc(Nc3ccc(F)cc3)nc(N3CCCC3)n2)cc1`, the Potency was 3.16 µM (active). Still for that read-out and setting: the entry for `COc1ccc(C(=O)NCc2cn3ccccc3n2)cc1` is “inactive”.

As for `CC1CCN(c2nc3c(c(=O)[nH]c(=O)n3C)n2CCCc2ccccc2)CC1`, the Potency entry was “inactive”. On to `CCOC(=O)c1oc2ccccc2c1NC(=O)c1cccs1`, for which the Potency is 3.98 µM (active). On the same count and under the same terms, the entry for `COc1ccccc1NC(=O)CSc1nnc(-c2ccoc2C)n1CCc1ccccc1` is “inactive”. For `CCOC(=O)NCc1ccc2c(c1)OCO2`, the Potency result was “inactive”. The same measure, in the same setting: the figure for `COC(=O)C1=C(C)NC2=C(C(=O)c3ccccc32)C1c1ccc(-c2ccc(C(=O)O)cc2)o1` (stereo unspecified) is 0.398 µM (active).

On to `CCOc1ncccc1C(=O)OCc1cn2cc(Cl)ccc2n1`, for which the Potency was 10 µM (active). Regarding `COc1cccc2c(=O)n(CC(=O)N3CCCCCC3)ccc12`, the Potency entry was “inactive”. Same read-out and setting: the entry for `O=P(O)(CN1CCCCC1)CN1CCCCC1` is “inactive”. Regarding `CCCC(NS(=O)(=O)c1ccc(OC)cc1)C(=O)O` (stereo unspecified), the Potency entry was “inactive”. Turning to `CCn1c(SCC(=O)Nc2nccs2)nnc1-c1ccncc1`, the Potency entry was “inactive”. On the same count and under the same terms, next, `C1CCC2OC2C1` (stereo unspecified): “inactive”; `CCOCC(=O)Nc1sc2c(c1C(=O)OCC)CCCC2`: 10 µM (active); `Cc1cccc(Br)c1`: “inactive”. On the same count and under the same terms, the entry for `C/C=C1\C(=O)C[C@@H]2[C@@H]3CCC4=CC(=O)CC[C@@]4(C)[C@H]3CC[C@@]12C` is “inactive”. On the same count and under the same terms, next, `CS(=O)(=O)N1CCN(C(=O)Cc2ccccc2)CC1`: “inactive”.

As for `CC1C(c2ccccc2)=[N+]([O-])C2(CCCC2)N1O` (stereo unspecified), the Potency entry was “inactive”.

With `CCCC(Cl)CCCC(Cl)CCC(Cl)CCC(Cl)CCC(Cl)CCCC(Cl)CCC` (stereo unspecified), the Potency result was “inactive”.

In the case of `O=C(Cl)c1ccccc1[N+](=O)[O-]`, the Potency entry was “inactive”. Same read-out and setting: the entry for `CS(=O)(=O)N(CC(=O)N1CCN(Cc2ccc3c(c2)OCO3)CC1)c1ccc2c(c1)OCO2` is “inactive”; for `COc1ccccc1-n1c(CNC(=O)c2ccccc2)nnc1SCC(=O)Nc1nnc(C)s1` it is “inactive”; for `CCN(CC)S(=O)(=O)N1CCC(C(=O)NC(C)CCc2ccccc2)CC1` (stereo unspecified) it is “inactive”. Same read-out and setting: next, `COc1ccccc1CNC(=O)CCn1c(=O)sc2ccccc21`: “inactive”. The same measure, in the same setting: next, `CC(NC(=O)Nc1ccccc1)c1ccccc1` (stereo unspecified): “inactive”; `O=C1C(c2[nH]c3ccccc3c2O)=Nc2ccccc21`: “inactive”; `Cc1nc2cnc(N3CCN(C)CC3)nc2n(C[C@H]2CCCO2)c1=O`: “inactive”.

As for `Cc1c(NC(=O)Nc2ccccc2Cl)sc(=S)n1C`, the Potency result is “inactive”. Same read-out and setting: the figure for `Cc1c2c(nc3ccccc13)-c1cccc(=O)n1C2` is 1.58 µM (active); for `O=S(=O)(NCC1CCCO1)c1ccc2ccccc2c1` (stereo unspecified) it is “inactive”; for `COc1cccc(Cn2c(=O)c(CCc3ccccc3)nc3cnc(N(C)C)nc32)c1` it is 6.31 µM (active). Still for that read-out and setting: the entry for `COc1cccc(Nc2ncc3ncc(=O)n(C4CC4)c3n2)c1` is “inactive”. On the same count and under the same terms, the entry for `O=C(CCSc1ccccc1)NCCSc1ccccn1` is “inactive”; for `COCCn1c(=O)c(-c2cccs2)nc2cncnc21` it is 12.6 µM (active).

Take `CC1=NC2(CCCc3c2no[n+]3[O-])N(O)C1(C)C` (stereo unspecified): the activity change, negative = inhibition is 8.65% [at 7.6 µM]. Consider `CC(C)(C)[Si](OCC[C@@H]1C[C@@]1(C)[C@@H](NP(=O)(c1ccccc1)c1ccccc1)c1ccccc1)(c1ccccc1)c1ccccc1`, for which the Potency entry is “inactive”. Still for that read-out and setting: next, `Cn1c(=O)c2c(nc(CN3CCOCC3)n2Cc2ccccc2)n(C)c1=O`: “inactive”; `COCCOC(=O)C1=C(C)NC(=O)NC1c1ccc(Cl)cc1` (stereo unspecified): “inactive”; `Cc1nc2nc(SCC(=O)NCc3ccco3)nn2c(C)c1Cc1ccccc1`: “inactive”. Regarding `COC(=O)c1ccc(S(=O)(=O)c2ccc(C(=O)OC)s2)s1`, the Potency entry was “inactive”. Same read-out and setting: next, `CC1CN(Cc2nc3c(c(=O)n(C)c(=O)n3C)n2Cc2cccc(Cl)c2)CC(C)O1` (stereo unspecified): “inactive”; `COc1ccc(Oc2ncc3nc(C)c(=O)n(-c4ccccc4)c3n2)cc1`: “inactive”; `O=C(Nc1ccccc1N1CCCCC1)c1cccc(F)c1`: 12.6 µM (active). `N#Cc1c(NC(=O)CSc2nc3ccccc3c(=O)n2Cc2ccco2)sc2c1CCCC2`: the Potency entry is “inactive”. Still for that read-out and setting: next, `COc1ccc(-n2c(=O)c(-c3cn(C)c4ccccc34)nc3cnc(OC)nc32)cc1`: 0.2 µM (active).

For the compound `CCOc1ccccc1N(CC(=O)Nc1ccccc1C(=O)OC)S(C)(=O)=O`, the activity change, negative = inhibition is 12.2% [at 7.6 µM]. For the compound `CCOc1cccc(NC(=O)CC#N)c1`, the Potency entry is “inactive”. On the same count and under the same terms, next, `CCCn1c(=NC(C)=O)c(C(=O)OCC)cc2c(=O)n3ccccc3nc21`: 10 µM (active); `CCc1c(C)nc2cc(-c3cccs3)[nH]n2c1=O`: “inactive”; `COc1ccc(N)c(C)c1`: “inactive”. Same read-out and setting: the figure for `Cc1nc(SCC(=O)Nc2cc(C)on2)c2c(C)c(C)sc2n1` is 0.316 µM (active).

`CC(C)(C)NC(=O)c1cc(NC(=O)c2ccco2)cc(NC(=O)c2ccco2)c1`: the Potency result is “inactive”. Take `COc1cccc(-c2nn(C)c3sc(C(=O)N4CCN(c5ccccc5)CC4)cc23)c1`: the Potency is 2.51 µM (active). Consider `COc1ccc(Oc2ncc3nc(-c4ccc(F)cc4)c(=O)n(C)c3n2)cc1`, for which the Potency result is “inactive”. On the same count and under the same terms, the entry for `COc1ccc(N)c(OC)c1` is “inactive”; for `CCn1c(SCC(=O)Nc2cc(C)ccc2C)nnc1-c1cnccn1` it is 3.16 µM (active); for `Cc1cc(NC(=O)CN2CCCCC2C)nc2c1c(=O)oc1ccccc12` (stereo unspecified) it is “inactive”. On to `COC(=O)c1ccc(CSc2nc3ccccc3c(=O)n2-c2cccc(OC)c2)o1`, for which the Potency is 5.01 µM (active). Same read-out and setting: next, `COc1ccc(-c2nc3cnc(Oc4ccccc4)nc3n(Cc3cccs3)c2=O)cc1`: 3.98 µM (active). Same read-out and setting: the entry for `Cc1nn2c3ccccc3nc2n(C)c1=O` is “inactive”.
